In PubChem BioAssay (NCI):
Several values for one entry are separate records, joined by “and”; a condition that tells them apart may be missing. Equal entries are not always repeated. About 83,000 compounds went through this panel and 20% of them were active in at least one assay; those are over-represented in the sample as a whole.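 Step 1: grow cells in 96-well plates. Step 2: add test compound at a single concentration. Step 3: incubate 48 h. Step 4: record percent growth.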 Activity calls are given as the source filed them. How the source made its calls: active means growth percent below 10; inactive means the rest.

The compounds below were run on MDA-MB-468 breast (assay: NCI-60 one-dose screen, 48 h (100 = growth as untreated, 0 = no growth, -100 = all killed)). Settings: 10 µM unless noted.

| Compound | growth |
| --- | --- |
| CO[C@H]1CC(=O)n2c3ccccc3c3c4c(c5c6ccccc6n1c5c32)C(=O)NC4=O | 34.2% (inactive) |
| Cc1cc(C(=O)Nc2ccc(SC#N)cc2)c(C)o1 | 96.1% (inactive) |
| COc1ccc(CSc2nc3cc(OC)c(OC)cc3c(=O)n2-c2ccc(OC)cc2OC)cc1 | 74.3% (inactive) |
| O=S(=O)(NCCCNc1nccc(-c2c(-c3ccc(F)c(O)c3)nc3occn23)n1)c1ccccc1 | 94.8% (inactive) |
| C=C(c1ccc(OC)c(/C=C/C(=O)c2ccc3c(c2)OCO3)c1)c1cc(OC)c(OC)c(OC)c1 | 37.4% (inactive) |
| C#CCOc1ccc(C(Nc2ccc(Cl)cc2)c2nnnn2C2CCCCC2)cc1 (stereo not given) | 87.1% (inactive) |
| C#Cc1cc(C(=O)Nc2ccc(CN3CCN(C)CC3)c(C(F)(F)F)c2)ccc1C | 66.5% (inactive) |
| CSc1nc2ccccc2cc1/C=C1/C=C(c2ccccc2)NC1=O | 61.6% (inactive) |
| O=C(CCl)Nc1ccc2c(c1)C(=O)c1ccc(NC(=O)CCl)cc1C2=O | -75.7% (active) |
| COc1ccc(-c2n[nH]nc2-c2cc(OC)c(OC)c(OC)c2)cc1 | -0.494% (active) |
| CCn1c(SC/C(=N/O)c2ccccc2)nnc1-c1ccccc1 | 108% (inactive) |
| CC(O)Cc1c[nH]c(=O)[nH]c1=O (stereo not given) | 121% (inactive) |
| O=c1c2ccccc2n(C[C@H]2CO2)c2ccccc12 | -7.32% (active) |
| Cc1ccc2nc(NC(=O)CSC(=S)N3CCN(c4ccccc4)CC3)sc2c1 | 101% (inactive) |
| COc1ccc(Cc2cc(-c3ccccc3)nn(Cc3ccccc3)c2=O)cc1OC | 42.9% (inactive) |
| O=C(CCCCCCC(=O)Nc1ccc2c(c1)/C(=C/c1ccc[nH]1)C(=O)N2)NO | 22.9% (inactive) |
| Nc1ccc(N2CCOCC2)cc1 | 96.9% (inactive) |
| Nc1nc(N)c2c(n1)NC(c1cccc(Nc3ccnc4cc(C(F)(F)F)ccc34)c1)CC(c1ccc3c(c1)OCO3)=N2 (stereo not given) | 58% (inactive) |
| N#Cc1nc(-c2ccccc2)oc1N1CCC(CO)C1 (stereo not given) | 92.5% (inactive) |
| Cc1[nH]c(C(=O)Nc2ccccc2OC2CCNCC2)c(Cl)c1Cl | 16.2% (inactive) |

| Compound | growth |
| --- | --- |
| Cc1cc2c(cc1C)N(C(=O)CCl)CCN2C(=O)CCl | -76% (active) |
| NS(=O)(=O)c1ccc(Nc2nc(N/N=C/c3ccc4c(c3)OCO4)nc(Nc3ccccc3)n2)cc1 | 46.4% (inactive) |
| Clc1ccc(/C=C/c2ccc3ccccc3n2)cc1 | -11.4% (active) and 73.5% (inactive) and 80.5% (inactive) |
| COc1ccc(N2CCN(C(=O)c3sc4nc(C)c(Br)c(C)c4c3N)CC2)cc1 | 109% (inactive) |
| C=C1C(=O)O[C@H]2[C@H]1CC/C(COC(=O)NCCc1cccc(OC)c1)=C\CC[C@@]1(C)O[C@@H]21 | 18.9% (inactive) |
| O=[N+]([O-])c1cccc(CN(Cc2cccc([N+](=O)[O-])c2O)c2ccccc2)c1O | 108% (inactive) |
| COc1ccc(-c2nnc(-c3ccc4c(c3)nc(-c3ccncc3)n4C3CCCCC3)o2)cc1 | 75.2% (inactive) |
| COc1ccc2ncccc2c1Cc1c(OC)ccc2ncccc12 | 8.37% (active) |
| Nc1ccccc1NC(=O)c1ccc(NC(=O)C/C=C/c2cccnc2)cc1 | -7.27% (active) |
| CCn1cc(C2NC(=O)c3cc(F)ccc3N2)c2cccc(Cl)c21 (stereo not given) | 7.04% (active) |
| C/C(=N\Nc1ccc([N+](=O)[O-])cn1)c1ccc(N)cc1 | 99.7% (inactive) |
| COc1ccc(-c2cc(-c3ccccc3)nc(SCCCC(=O)NO)n2)cc1OC | -2.2% (active) |
| NC[C@@H]1O[C@H](O[C@@H]2[C@@H](CO)OC(O[C@@H]3[C@@H](O)[C@H](N)C[C@H](N)[C@H]3OC3O[C@H](CN)[C@@H](O)[C@H](O)[C@H]3N)[C@@H]2O)[C@H](N)[C@@H](O)[C@@H]1O (stereo not given in full) | 110% (inactive) |
| CCN(CC)Cc1cc(Nc2ccnc3cc(Cl)ccc23)cc(-c2ccc(Cl)cc2)c1O | 5.28% (active) |
| CCOC(=O)c1noc2c1CCc1c-2cn(Cc2ccc(OC)cc2)c1-c1cc(OC)c(OC)c(OC)c1 | 6.06% (active) |
| C[C@@H]1C(=O)N(C[C@H](Cc2ccccc2)NC(=O)OCc2ccccc2)[C@]1(Cc1ccccc1)C(=O)OC(C)(C)C | 46.7% (inactive) |
| O=c1[nH]cc(Cl)cc1O | 108% (inactive) |
| COc1cc(C2CC(c3ccc(Nc4ccnc5cc(Cl)ccc45)cc3)=NN2c2ccccc2)cc(OC)c1OC (stereo not given) | 44.6% (inactive) |
| COc1ccc(NC(=O)c2ccc(Nc3ncnc4[nH]c(C)c(C)c34)cc2)cc1 | 119% (inactive) |
| CN1CCN(CCOc2ccc(-c3cnc4c(-c5ccc(C(F)(F)F)cc5)cnn4c3)cc2)CC1 | 42.1% (inactive) |
